Data on twelve compounds can be found in PubChem BioAssay (NCI).

About 83,000 compounds went through this panel and 20% of them were active in at least one assay; those are over-represented in the sample as a whole.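 48-hour exposure, single concentration, 96-well plates; percent growth endpoint where 0 means no net growth. Active: below 10.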 Unmarked numbers belong to inactive results. Active and inactive are the calls of the source.

The subject of one test is A549/ATCC NSCLC. The test can be described thus: NCI-60 one-dose screen, 48 h (100 = growth as untreated, 0 = no growth, -100 = all killed). The note with it: 10 µM unless noted.
For `Nc1c(C(=O)Nc2ccccc2)sc2nc3c(cc12)CN(CCc1ccccc1)CC3`, the growth was 107%.
As for `CC(C)[C@@H]1CC[C@]2(C(=O)NCCCCN=C(N)N)CC[C@]3(C)[C@H](CC[C@@H]4[C@@]5(C)CCC(=O)C(C)(C)[C@@H]5CC[C@]43C)[C@@H]12`, the growth is 80.9%.
Still for that read-out and setting: the same measure for `CCOC(=O)c1cnc2ccc(Br)cc2c1Nc1cccc(S(=O)(=O)NC)c1`: 104%.

Another test has as its system 786-0 renal. The test is described as above. The conditions noted are these: 10 µM unless noted.
As for `Cc1cc(-c2nc3ccccc3s2)ccc1NC(=O)COc1ccc(Cl)cc1`, the growth is 93.4%.
Regarding `C[C@H](CCC(=O)O)[C@H]1CC[C@H]2[C@@H]3CC[C@@H]4/C(=C\c5ccco5)C(=O)/C(=C\c5ccco5)C[C@]4(C)[C@H]3CC[C@]12C`, the growth is 91%.
For the compound `COc1cc2c(c(OC)c1OC)-c1ccc(N=NC(N)=S)c(=O)cc1[C@@H](NC(C)=O)CC2`, the growth was 9.81% (active).
With `c1ccc(CSc2ncnc3nc[nH]c23)nc1`, the growth was 92.4%.
For the compound `CC(=O)Nc1ccc2c(c1)c(NC(C)=O)nn2C(=O)Nc1ccc(Cc2ccccc2)cc1`, the growth is 67.9%.
For the compound `COc1cc2c(=O)n(CC3CCCCC3)c3c4cc[nH]c4ncc3c2cc1OC`, the growth is 46.4%.
For `COC1/C=C\OC2(C)Oc3c(C)c(O)c4c(O)c(c(CN(C)CCO)c(O)c4c3C2=O)NC(=O)/C(C)=C\C=C/C(C)C(O)C(C)C(O)C(C)C(OC(C)=O)C1C` (configuration not stated), the growth is 95.9%.
On to `Cc1cc(N/N=C/c2nc(-c3ccc(Cl)cc3)oc2C)c2cc(Cl)ccc2n1`, for which the growth is -39.8% (active).
Regarding `C=C1CC[C@@H]2[C@](C)(COC(C)=O)[C@H](OC(C)=O)CC[C@@]2(C)[C@@H]1CC(NCc1ccc(F)cc1)C1=CCOC1=O` (some centres not stated), the growth is 86.8%.
